Measurements reported in the OligoGym collection.

Each sequence was assayed against CD27 (assay: pooled miR-30 sensor sort-seq; sequence = guide strand). Conditions: shRNA.
Also: reference of the scale not given here.

Sequence | sensor-assay potency score (higher = more potent)
TTTTCGGTAATCCTCCTGGATG | -1.32
TCACACTGAGCAGCCTTTCTAT | -1.13
TTTGATCTATATTTCCTTCGTT | 0.393
AAGGATGCGAATAAAATCGGAG | -0.423
ATGCGAATAAAATCGGAGCTGC | -0.25
TTGTTTGATCTATATTTCCTTC | -0.475

Each sequence was assayed against CD300E in the same assay as above. Conditions: shRNA.

Sequence | sensor-assay potency score (higher = more potent)
ATACTGACACCACACTGTCAGA | -1.71
TTGTACATGCTCTCATACTGAC | -0.406
TTTGGGTCAACACCTCCCCGGT | -1.29
ACTGTCTGAATTTTGCACCAGT | -0.28
TTGGTCTCCACAATGCTCTCAC | 0.408
TCACATGACGTGTCGTACTGTC | 0.205
ATCATCTTCATTGAGGTTCTGC | 0.407
TTGGGGTTGTAATTGCTGGGGA | -0.0469
TTTTGGGTCAACACCTCCCCGG | -0.887
TGGTCTCTGATGGACACGCGGC | -1.67
ATGACGTGTCGTACTGTCCTCG | -0.632
TGAATTTTGGGTCAACACCTCC | -1.03

These sequences were tested against CD300LG in the same assay as above. Conditions: shRNA.

Sequence | sensor-assay potency score (higher = more potent)
TAGATGGTGCCAGAGCAGCGAG | -1.7
TTCTACTTTTCTCTCTAGCCAC | -0.61
TATCCCTGCAATGTGCACCTGA | 0.23
TTGGTGTCGCAGACAGAGCAGA | -1.29
TTCCCTGTAGGTGCACTGCAGG | -0.985
TCCTGCACCAGTACTTCCGGTG | -1.28
TTTTCTTCATCATTTTTCCAAA | -1.26
TCTTCTTCTGCATAGATGGTGC | -0.808
TTCTTCTTCTGCATAGATGGTG | -0.287
TCTGTGTTAGACACCTACGTGC | 0.23
TCTTCTGCATAGATGGTGCCAG | -0.529
TTCCTGCACCAGTACTTCCGGT | -1.16

Each sequence was assayed against CD320 in the same assay as above. Conditions: shRNA.

Sequence | sensor-assay potency score (higher = more potent)
TTCTGTTCTGACAGCAGCAGGG | -0.457
TCCACAGCCGAGCTCGTCGCTG | -1.78
TCTGTTCTGACAGCAGCAGGGA | -0.673
AATGCAGTCATCGCTCAGCGTG | -1.16
TTCCGGGAGGATCTCATTGGTT | -1.44
TAGTCCGAGGCCGAGCAGCAGC | -1.57
TCGCTGCAGTCCAAGTCCCTGT | -1.39
ATGCAGTCATCGCTCAGCGTGC | -1.64
TTGCACTGAGCACCGCAGCAGC | -1.06
TTGCGCAGTTTCTTGTCAGTTC | -0.101
